PubChem BioAssay
“And” between values parts separate entries of the source, which are not always exact repeats. Identical values can stand only once. The source made the active and inactive calls.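 Rule for the calls, unless noted: active = compounds whose cell count with miR-34 switched on is under 0.7 times the count with it off; inactive = the rest.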

Key:
[1] = sensitizers of A549 cells to miR-34 induction, primary screen, imaging, A549 dox-inducible miR-34, nuclei and caspase counts (AID 1347080); settings: A549 miR-34 inducible, Hoechst nuclei count, 48 h; note: test concentration not given here
[2] = survival rescue of mitochondrial mutant cells in low glucose, primary screen, MELAS cybrids, Rieske KO mouse fibroblasts, CellTiter-Glo (AID 1508586;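 active = mean z-score across replicates of 1.96 or higher in either the MELAS or the Rieske mutant cell line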;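 note: test concentration not given here; z relative to plate mean and SD of compound and empty wells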)
[3] = viability rescue of complex I mutant cybrids, primary screen, cell-based, galactose medium, ATP luminescence (AID 1645843;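 active = z-score of at least 1.8 in each of two replicates, scored against plate mean and spread of sample wells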;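 note: positive z means more ATP and so rescue of galactose-driven cybrid death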); settings: complex I mutant cybrid cells, 72 h, stronger effect = higher value
[4] = stronger effect = lower value, cell number ratio, induced over uninduced
[5] = measured here: relative caspase fold change +Dox/-Dox
[6] = measured here: total cells with miR-34 induction, stronger effect = lower value
[7] = measured here: total cells without miR-34 induction
[8] = MELAS cybrid survival, CellTiter-Glo 48 h, stronger effect = higher value
[9] = Rieske KO mouse fibroblast survival, CellTiter-Glo 72 h

Row | SMILES | fold change [1, 4] | fold change [1, 5] | cell count [1, 6] | cell count [1, 7] | z-score [2, 8] | z-score [2, 9] | z-score [3]
1 | CCCn1cc(-c2ccnc(NC3CCN(Cc4cccnc4)CC3)n2)c(C)n1 | 0.82 (inactive) | 2 | 3430 | 4180 | -0.647 (inactive) | 0.672 | -0.55 (inactive)
2 | Cc1nsc(NC(=O)NC2CCc3ccccc3C2)n1 (stereo unspecified) | 0.899 (inactive) | 1 | 3190 | 3550 | -0.269 (inactive) | -0.339 | 1.48 (inactive)
3 | c1cc(-c2nc(Cc3ccsc3)no2)c2nccnc2c1 | 0.89 (inactive) | 0.787 | 8210 | 9220 | -0.0904 (inactive) | 1.15 | 0.105 (inactive)
4 | CCOC(=O)c1cc2ccc(O)cc2oc1=O | 0.98 (inactive) | 0.374 | 10300 | 10500 | 0.534 (inactive) | -0.345 | 0.595 (inactive)
5 | COC(=O)CN1CCN(c2ncnc3sccc23)C(C)C1=O (stereo unspecified) | 0.854 (inactive) | 1.54 | 7880 | 9220 | 0.221 (inactive) | 0.142 | -0.055 (inactive)
6 | Fc1ccccc1-c1cc(NCc2ccncc2)n2nccc2n1 | 1.06 (inactive) | 0.296 | 4240 | 4020 | -1.56 (inactive) | -0.13 | 0.425 (inactive)
7 | CC(=O)[C@]1(O)Cc2c(O)c3c(c(O)c2C(OC2CC(N)C(O)C(C)O2)C1)C(=O)c1ccccc1C3=O (stereo partly specified) | 0.995 (inactive) and 0.89 (inactive) | 0.907 and 1.04 | 734 and 2090 | 738 and 2350 | 2.4 (active) | -0.525 | -1.88 (inactive)
8 | O=C(O)c1cccnc1Nc1ccc(Cl)cc1 | 1.17 (inactive) | 0.619 | 5660 | 4840 | -0.775 (inactive) | -0.287 | 0.845 (inactive)
9 | Cc1nn(C)c(C)c1-c1ccnc(N2CCCC2c2nc(-c3cccnc3)no2)n1 (stereo unspecified) | 0.869 (inactive) | 1.21 | 6880 | 7910 | -0.00142 (inactive) | 0.462 | -0.385 (inactive)
10 | O=[N+]([O-])c1ccc(-c2ccn[nH]2)cc1 | 0.922 (inactive) | 0.744 | 8360 | 9070 | -0.915 (inactive) | -0.293 | 0.59 (inactive)
11 | O=C(Nc1ccccc1)c1ccn[nH]1 | 0.856 (inactive) | 0.232 | 7620 | 8910 | -0.292 (inactive) | 0.207 | 0.49 (inactive)
12 | COc1ccc(-c2oc3ncnc(NCCO)c3c2-c2ccc(OC)cc2)cc1 | 0.89 (inactive) | 0.844 | 5740 | 6450 | 1.03 | 11.9 | -1.77 (inactive)
13 | COc1cc(F)c(-c2nc3c(cnn3Cc3cccs3)[nH]2)c(F)c1 | 0.818 (inactive) | 1.31 | 6350 | 7760 | -0.593 (inactive) | -0.339 | 2.49 (active)
14 | O=C(O)c1ccc(-c2ccccc2OC(F)(F)F)o1 | 0.872 (inactive) | 0.264 | 8780 | 10100 | -0.488 (inactive) | 0.181 | 0.04 (inactive)
15 | COc1ccc2nc(Cn3cnc4cc(F)ccc4c3=O)[nH]c2c1 | 0.891 (inactive) | 1.56 | 7880 | 8840 | -0.0496 (inactive) | -0.0588 | -0.39 (inactive)
16 | Oc1ccc(C=Cc2cc(O)cc(O)c2)cc1 | 2.61 (inactive) and 0.913 (inactive) | 1.12 and 0.945 | 6320 and 7520 | 2420 and 8230 | -0.411 (inactive) | 0.338 | 1.1 (inactive)
17 | Cc1nc2ccc(-c3ncnc4sccc34)cc2c(=O)[nH]1 | 0.886 (inactive) | 1.29 | 9390 | 10600 | 0.107 (inactive) | 0.235 | -0.465 (inactive)
18 | O=C1NCC(=O)N2CCCC12 (stereo unspecified) | 0.892 (inactive) | 0.892 | 8240 | 9240 | -0.237 (inactive) | -0.595 | 0.315 (inactive)
19 | Cc1nn(C)cc1-c1ccnc(NCc2nc(-c3ccccc3)no2)n1 | 0.84 (inactive) | 1.25 | 7970 | 9490 | -0.588 (inactive) | 1.31 | 0.09 (inactive)
20 | O=c1cc(-c2cccnc2)nc(-c2ccc(CN3CCCC(CO)C3)cc2)[nH]1 (stereo unspecified) | 0.899 (inactive) | 2.12 | 7730 | 8590 | -0.0299 (inactive) | -0.608 | -0.56 (inactive)
21 | CC(C)(N)c1cn(C2CCN(c3nc(N)nc4nc[nH]c34)CC2)nn1 | 0.945 (inactive) | 0.882 | 9180 | 9720 | 1.11 (inactive) | -0.203 | -0.545 (inactive)
22 | O=C1CCNC(=O)N1 | 0.882 (inactive) | 0.303 | 8710 | 9870 | 0.298 (inactive) | 0.144 | 0.585 (inactive)
23 | Cc1cnc(CN(C)C(=O)c2n[nH]c3ccccc23)[nH]1 | 0.891 (inactive) | 1.39 | 8830 | 9910 | 0.305 (inactive) | -0.304 | -0.445 (inactive)
